Measured values published in PubChem BioAssay (NCATS).
“And” between values parts separate entries of the source, which are not always exact repeats. Equal values may be shown once. Results filed as inconclusive are left out. The source made the active and inactive calls. Calls follow the shape of the dose curve; as a rule, active = well fitted curve in the direction sought with a large enough effect; inconclusive = small, poorly fitted or top-dose-only effect, or another doubt; inactive = no such curve, though single readings can be large; an effect the other way counts as inactive or inconclusive.

How the values were obtained:
[1] = biological target: Cytochrome P450 3A7 (Homo sapiens) (UniProt P24462); assay: Cytochrome P450 family 3 subfamily A member 7 (CYP3A7) small molecule antagonists: luciferase biochemical qHTS assay (AID 1963596); also: nearly all actives have a fitted effect of over 40% in size
Cytochrome P450 3A7 (Homo sapiens), sequence (P24462 whole entry, looked up): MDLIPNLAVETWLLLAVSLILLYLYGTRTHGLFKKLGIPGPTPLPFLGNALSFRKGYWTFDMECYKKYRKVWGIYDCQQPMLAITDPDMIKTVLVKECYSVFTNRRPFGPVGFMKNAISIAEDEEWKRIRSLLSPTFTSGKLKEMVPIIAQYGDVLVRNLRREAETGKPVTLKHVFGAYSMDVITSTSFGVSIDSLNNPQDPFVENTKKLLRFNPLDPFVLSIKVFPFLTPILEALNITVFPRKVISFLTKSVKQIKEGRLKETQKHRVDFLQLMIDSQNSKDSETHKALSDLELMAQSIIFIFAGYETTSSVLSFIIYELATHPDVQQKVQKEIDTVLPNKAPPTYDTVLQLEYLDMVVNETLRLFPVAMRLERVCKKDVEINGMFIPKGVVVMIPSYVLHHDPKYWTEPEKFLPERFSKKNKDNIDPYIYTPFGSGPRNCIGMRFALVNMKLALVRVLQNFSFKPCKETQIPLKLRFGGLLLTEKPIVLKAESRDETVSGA
Summary of the method: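 Luminescence read-out (relative luminescence units) after 20 min with detection reagent, which stops the reaction. Enzyme, proluciferin substrate and compound preincubated 10 min, RT; NADPH regeneration system then started 1 h reaction. Ketoconazole as positive control.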

[2] = Cellular viability qHTS for adrenocortical cancer (ACC) cell line SW-13 (AID 1963989); details: SW-13 ACC cells viability, CellTiter-Glo, 48 h; activity (max response): active compounds read low; also: nearly all actives have a fitted effect of over 65% in size;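 as to activity (max response): cells grown in serum-free medium with ITS supplement; % is scaled to controls: 0 for no effect and ±100 for the full control effect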
Summary of the method: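 Compound titrations (up to 46 uM final, in DMSO) were applied to SW-13 cells for 48 h at 37C/5% CO2. Reading used CellTiter-Glo after 20 min at room temperature; fitted curves yielded IC50 and efficacy.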

[3] = Quantitative highthroughput screen to assess conditional lethalithy of NOMO1 cells grown in RPMI1640 with dialyzed fetal bovine serum (RPMI+ds) (AID 1963877); also: nearly all actives have a fitted effect of over 30% in size;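 as to viability: series mostly up to about 46 µM; 100% = DMSO control wells and 0% = empty wells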
Summary of the method: (§1)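 Each medium arm—HPLM with 10% dialyzed FBS, or RPMI1640 with 5 mM glucose and 10% untreated or dialyzed FBS—was screened against an 11-point, 3-fold compound titration for 48 h at 37 °C, with CellTiter-Glo luminescence as endpoint.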

[4] = Quantitative highthroughput screen to assess conditional lethalithy of NOMO1 cells grown in Human Plasma-Like Medium with dialyzed fetal bovine serum (HPLM+ds) (AID 1963878); also: nearly all actives have a fitted effect of over 35% in size;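 as to viability: 100% = DMSO wells and 0% = empty wells on each plate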
Summary of the method: as §1

[5] = Quantitative highthroughput screen to assess conditional lethalithy of P12 Ichikawa cells grown in Human Plasma-Like Medium with dialyzed fetal bovine serum (HPLM+ds) (AID 1963879); details: Potency: viability; also: nearly all actives have a fitted effect of over 35% in size; as to viability: series mostly up to about 46 µM
Summary of the method: as §1

[6] = Quantitative highthroughput screen to assess conditional lethalithy of P12 Ichikawa cells grown in RPMI1640 with untreated serum (RPMI+s) (AID 1963881); details: Potency: viability; also: nearly all actives have a fitted effect of over 35% in size;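 as to viability: series mostly up to about 46 µM; 100% = DMSO wells and 0% = empty wells without cells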
Summary of the method: as §1

[7] = Quantitative highthroughput screen to assess conditional lethalithy of SEM cells grown in Human Plasma-Like Medium with dialyzed fetal bovine serum (HPLM+ds) (AID 1963882); also: nearly all actives have a fitted effect of over 35% in size; as to viability: series mostly up to about 46 µM
Summary of the method: as §1

[8] = Quantitative highthroughput screen to assess conditional lethalithy of SEM cells grown in RPMI1640 with unreated serum (RPMI+s) (AID 1963883); also: nearly all actives have a fitted effect of over 35% in size;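 as to viability: 100% = DMSO wells and 0% = empty wells without cells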
Summary of the method: as §1

[9] = Quantitative highthroughput screen to assess conditional lethalithy of SEM cells grown in RPMI1640 with dialyzed fetal bovine serum (RPMI+ds) (AID 1963884); also: nearly all actives have a fitted effect of over 35% in size;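 as to viability: series mostly up to about 46 µM; 100% = DMSO control wells and 0% = empty wells without cells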
Summary of the method: as §1

[10] = Cellular viability qHTS for adrenocortical cancer (ACC) cell line NCI-H295R (AID 1963990); also: nearly all actives have a fitted effect of over 60% in size
Summary of the method: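 Readout: CellTiter-Glo luminescence, 20 min RT. Exposure: 48 h, 37C/5% CO2. Cells: NCI-H295R, ITS-DMEM serum-free. Range: up to 46 uM. Analysis: 4PL fit, IC50 plus efficacy.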

[11] = Quantitative highthroughput screen to assess conditional lethalithy of NOMO1 cells grown in RPMI1640 with untreated serum (RPMI+s) (AID 1963876); also: nearly all actives have a fitted effect of over 35% in size;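 as to viability: 100% = DMSO wells and 0% = empty wells without cells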
Summary of the method: as §1

[12] = Quantitative highthroughput screen to assess conditional lethalithy of P12 Ichikawa cells grown in RPMI1640 with dialyzed fetal bovine serum (RPMI+ds) (AID 1963880); details: Potency: P12-Ichikawa viability; also: nearly all actives have a fitted effect of over 35% in size;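 as to viability: 100% = DMSO wells and 0% = empty wells on each plate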
Summary of the method: as §1
Potency is read from the fitted curve at half-maximal effect.

Oc1c(Br)cc(Br)c2cccnc12
inactive: Potency [1]
active: Potency [2] 4.61 µM

Cc1[nH]c(=O)c(C#N)cc1-c1ccc2nccn2c1
inactive: Potency [1] | Potency [3] | Potency [4] | Potency [5] | Potency [6] | Potency [7] | Potency [8] | Potency [9] | activity (max response) [2] 11.7% | Potency [10]

CC(S)C(=O)NCC(=O)O (centres undefined)
inactive: Potency [1] | Potency [11] | Potency [3] | Potency [5] | Potency [12] | Potency [6] | activity (max response) [2] 6.56% and -5.95% | Potency [10]

CCN(CC)CC#CCOC(=O)C(O)(c1ccccc1)C1CCCCC1 (centres undefined)
inactive: Potency [1] | Potency [11] | Potency [4] | Potency [5] | Potency [12] | Potency [7] | Potency [8] | Potency [9]

COc1cc(C(=O)N2CCOCC2)cc(OC)c1OC
inactive: Potency [1] | activity (max response) [2] 1.89%

COc1cc(Nc2ncc3c(n2)-c2ccc(Cl)cc2C(c2c(F)cccc2OC)=NC3)ccc1C(=O)O
active: Potency [11] 0.0833 µM | Potency [3] 0.0662 µM | Potency [5] 0.0743 µM | Potency [6] 0.059 µM | Potency [2] 31.6 µM | Potency [10] 2.24 µM
inactive: Potency [1]

Cc1cc(-n2nc3ccc(Cl)cc3n2)c(O)c(C(C)(C)C)c1
inactive: Potency [1] | activity (max response) [2] 9.75%

COc1ccc(C=CC(=O)Nc2ccccc2C(=O)O)cc1OC
inactive: Potency [1] | Potency [11] | Potency [5] | Potency [12] | Potency [6] | Potency [7] | Potency [8]

COc1nccc(-c2c(-c3ccc(F)cc3)ncn2C2CCC(O)CC2)n1 (centres undefined)
inactive: Potency [1] | Potency [5] | Potency [6] | activity (max response) [2] -14% | Potency [10]
active: Potency [8] 5.26 µM

CCN1CCc2nc(N)oc2CC1
inactive: Potency [1] | activity (max response) [2] 7.47%

NC(=O)N[C@@H](CCC(=O)O)C(=O)O
inactive: Potency [1] | activity (max response) [2] 9.08%

Nc1ccn(C2CO[C@H](CO)O2)c(=O)n1 (some centres undefined)
inactive: Potency [1] | Potency [11] | Potency [3] | Potency [5] | Potency [12] | Potency [6] | Potency [7] | Potency [8] | Potency [9]

O=c1[nH]cc(F)c(=O)[nH]1
inactive: Potency [1] | activity (max response) [2] -6.36% | Potency [10]
active: Potency [4] 10.5 µM | Potency [12] 10.5 µM | Potency [7] 9.35 µM | Potency [8] 9.35 µM | Potency [9] 10.5 µM

CS(=O)(=O)OCCCCOS(C)(=O)=O
inactive: Potency [1] | activity (max response) [2] 4.16% | Potency [10]
active: Potency [8] 20.9 µM | Potency [9] 20.9 µM

Cc1oc(=O)oc1CN1CCN(c2cc3c(cc2F)c(=O)c(C(=O)O)c2n3C(C)S2)CC1 (centres undefined)
inactive: Potency [1] | Potency [11] | Potency [3] | Potency [5] | Potency [12] | Potency [6] | activity (max response) [2] 4.83% and 4.68% | Potency [10]

CCOC(=O)N1CCN([N+]([O-])=NOc2ccc([N+](=O)[O-])cc2C#N)CC1
active: Potency [11] 3.32 µM | Potency [3] 2.96 µM | Potency [5] 1.05 µM | Potency [6] 1.05 µM | Potency [7] 1.18 µM | Potency [8] 1.05 µM | Potency [9] 1.05 µM
inactive: Potency [1]

C[C@@H]1C[C@H]2[C@@H]3CCC4=CC(=O)C=C[C@]4(C)[C@@]3(F)[C@@H](O)C[C@]2(C)[C@@]1(O)C(=O)COC(=O)c1ccncc1
inactive: activity (max response) [2] -0.514%
active: Potency [1] 8.71 µM

O=C(NCCO[N+](=O)[O-])c1cccnc1
inactive: Potency [1] | Potency [11] | Potency [5] | Potency [12] | Potency [6] | Potency [7] | Potency [8] | Potency [9] | activity (max response) [2] 2.63% and 5.13% | Potency [10]

COc1ccc([C@@H]2CC(=O)c3c(O)cc(O[C@@H]4O[C@H](CO[C@@H]5O[C@@H](C)[C@H](O)[C@@H](O)[C@@H]5O)[C@@H](O)[C@H](O)[C@@H]4O)cc3O2)cc1O
inactive: Potency [1] | Potency [11] | Potency [3] | Potency [4] | Potency [12] | Potency [6] | Potency [7] | Potency [8] | Potency [9]

N#C[C@H]1C[C@H]2C[C@@H]2N1C(=O)[C@@H](N)C12CC3CC(CC(O)(C3)C1)C2
inactive: Potency [1] | Potency [5] | Potency [6] | Potency [9] | activity (max response) [2] 11.7% | Potency [10]
active: Potency [4] 10.5 µM

C[C@@H]1CCN(C(=O)N2CCCC2)C[C@@H]1N(C)c1ncnc2[nH]ccc12
inactive: Potency [1] | activity (max response) [2] 11.2%

COc1ccc(Nc2cc(-c3cnc(N)nc3)nc(N3CCOCC3)n2)cn1
active: Potency [12] 2.64 µM | Potency [6] 2.35 µM | Potency [10] 2.24 µM
inactive: Potency [1]

COc1ccc(CCN2CCN(CCCc3ccccc3)CC2)cc1OC
inactive: Potency [1] | Potency [11] | Potency [4] | Potency [5] | Potency [12] | Potency [6] | Potency [7] | Potency [8] | Potency [9] | activity (max response) [2] -13% | Potency [10]
